Assay results published in the OligoGym collection.

Biological target: NLRP9
Assay: pooled miR-30 sensor sort-seq; sequence = guide strand
Conditions: shRNA
Further: reference of the scale not given here.

Sequence | sensor-assay potency score (higher = more potent)
TTGGTAATGAACATTGAGCAAA | -1.26
TTTACAAACAGGCTGAGCCAGC | -0.948
TTGTTGGTAATGAACATTGAGC | -1.13
TTGTTTAACGTACTTGTGCTTC | -0.694
TATTGCTAGAACACTTAGGGAG | 0.102
TCTATAGACACATTCTAGCATC | -0.783
TTCTGTGTCAGAAGTATCCGGA | 0.451
TTTTTTTGCAACAAACTGCTCA | 0.0842
TTTCACACAAGTACAGACCAAC | -0.447
TTGACTTAAACTTTCAAGGCAT | 0.797
TTGTATTCCTCGTCAATCCAAG | -0.958
TAAATGTTGACAATGCTTCAGG | 0.0203

Biological target: NMD3
Assay: as above
Conditions: shRNA

Sequence | sensor-assay potency score (higher = more potent)
TCGAATACACACACAAATCTGG | -0.268
TTAGCCATTATCTTCATGCTGG | 0.243
TTGAAGGATAGCACCATTCATC | -0.92
TTTATATCTTGGACTATGCTGC | 0.0732
TTTTTGAGCTTTTACATCCAGA | -0.415
TTGATATCATTCCAGCACCTGC | -1.29
TACTTAACAAGTCTGATCTTGC | 0.186
TTAACTTTAAGTCTCTTAGAAT | -1.22
TTGATTAATACCACATCTGGAA | -0.0213
TTAACAAGTCTGATCTTGCTTA | 0.213
TTCACTAAAATAATCAACGTAA | -0.261
TATCTTGAGAGATCAGTCTTTG | -0.699

Biological target: NMNAT2
Assay: as above
Conditions: shRNA

Sequence | sensor-assay potency score (higher = more potent)
TTTATTTCTAAAGGAAACCTAA | -0.873
TAGAAATCTACTTCTATGGCAC | 0.539
TCCAGCAATAGCATCATCCTGA | -0.521
TAAAGAACATTGTCTTTGCTTT | -0.457
TTGGTGATGGGATTGAAGCTGC | -0.365
TTATATTAAATAGGAAACCTGT | -0.594
TAGTCAAACACTGATACCCCAA | -0.77
TTTGCTTTCAGGTCCCACCTGG | 0.293
TTCTGTTAAATCAAGTTCCTTT | 0.0856
TAACAGACTTTCTGGATGCTGC | -0.475
TAAAAGTATCCTAATACTCAGG | -0.84
TTTCCTTTGTTTCATTTCCTGG | -0.769
